Laboratory results taken from PubChem BioAssay (NCI).
Compounds without any hit were thinned out: in the full panel of roughly 83,000, 20% have a hit.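 Treatment: one concentration, 48 hours, 96-well format. Scoring: percent growth, with anything below 10 considered active.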 Active and inactive are the calls of the source.

Key:
Test in all cases: NCI-60 one-dose screen, 48 h (100 = growth as untreated, 0 = no growth, -100 = all killed)
Settings in all cases: 10 µM unless noted
HCT-15 colon = test system: HCT-15 colon
SNB-75 CNS = test system: SNB-75 CNS
SNB-19 CNS = test system: SNB-19 CNS
PC-3 prostate = test system: PC-3 prostate
UACC-62 melanoma = test system: UACC-62 melanoma
LOX IMVI melanoma = test system: LOX IMVI melanoma
SK-MEL-28 melanoma = test system: SK-MEL-28 melanoma
SK-MEL-2 melanoma = test system: SK-MEL-2 melanoma
EKVX NSCLC = test system: EKVX NSCLC
SN12C renal = test system: SN12C renal
UO-31 renal = test system: UO-31 renal
TK-10 renal = test system: TK-10 renal
ACHN renal = test system: ACHN renal
CAKI-1 renal = test system: CAKI-1 renal
A498 renal = test system: A498 renal
CCRF-CEM leukemia = test system: CCRF-CEM leukemia
MOLT-4 leukemia = test system: MOLT-4 leukemia
U251 CNS = test system: U251 CNS
SK-MEL-5 melanoma = test system: SK-MEL-5 melanoma
HT29 colon = test system: HT29 colon

Measured: growth

COc1cccc(C(N)=Nc2ccc(OCCCCCCCCn3cncn3)cc2)c1
inactive: HCT-15 colon 11.7% | SNB-75 CNS 60.8% | SNB-19 CNS 24.6% | PC-3 prostate 37.7% | UACC-62 melanoma 27.4% | LOX IMVI melanoma 20% | SK-MEL-28 melanoma 55.3% | SK-MEL-2 melanoma 14% | EKVX NSCLC 37.4% | SN12C renal 20.6% | UO-31 renal 39.5% | TK-10 renal 57% | ACHN renal 28% | CAKI-1 renal 40.3% | A498 renal 94.3% | CCRF-CEM leukemia 16.4% | MOLT-4 leukemia 16.8%

O=CNc1cccc(-n2cnc3cc(-c4ccc(O)cc4)ccc32)c1
inactive: HCT-15 colon 15.5% | SNB-75 CNS 21.4% | SNB-19 CNS 43.3% | U251 CNS 25.4% | PC-3 prostate 49% | SK-MEL-5 melanoma 35.6% | UACC-62 melanoma 38.2% | LOX IMVI melanoma 21.2% | SK-MEL-28 melanoma 56.2% | SK-MEL-2 melanoma 79.2% | EKVX NSCLC 71.5% | SN12C renal 22.9% | UO-31 renal 10.3% | TK-10 renal 79.3% | ACHN renal 16.9% | CAKI-1 renal 42.2% | A498 renal 147% | CCRF-CEM leukemia 23%

OCCn1cc(-c2nc3ccc4[nH]ncc4c3c3c2CCCC3)cn1
active: CAKI-1 renal 1.75% | A498 renal -3.55%
inactive: HCT-15 colon 26.4% | SNB-75 CNS 20% | SNB-19 CNS 59.3% | U251 CNS 51.2% | SK-MEL-5 melanoma 22.3% | UACC-62 melanoma 27.9% | LOX IMVI melanoma 25.4% | SK-MEL-28 melanoma 59.3% | SK-MEL-2 melanoma 43.3% | EKVX NSCLC 32.8% | SN12C renal 36.7% | UO-31 renal 22.3% | TK-10 renal 16.5% | ACHN renal 16.3% | CCRF-CEM leukemia 48.4% | MOLT-4 leukemia 31.2%

CCOc1ccc2[nH]c(=O)c(C(c3nnnn3CC3CCCO3)N3CCN(Cc4ccccc4)CC3)cc2c1 (stereo unspecified)
active: SNB-75 CNS -22.2%
inactive: HCT-15 colon 99.7% | SNB-19 CNS 38.5% | U251 CNS 60.9% | PC-3 prostate 94% | SK-MEL-5 melanoma 104% | UACC-62 melanoma 76.3% | LOX IMVI melanoma 87.2% | SK-MEL-28 melanoma 101% | SK-MEL-2 melanoma 102% | EKVX NSCLC 86.9% | SN12C renal 88.2% | UO-31 renal 99.9% | TK-10 renal 114% | ACHN renal 61.2% | CAKI-1 renal 76.3% | A498 renal 76% | CCRF-CEM leukemia 93.7% | MOLT-4 leukemia 101%

CN1CCN(C(=O)CCN(C(=O)Oc2cc3c(c4ccccc24)[C@H](CCl)CN3C(=O)c2cc3cc(OCCCN4CCC4)ccc3[nH]2)[C@H]2CCSSC2)CC1
active: HT29 colon -69.8% | SNB-75 CNS -58.5% | SNB-19 CNS -50.7% | U251 CNS -65.9% | PC-3 prostate -65% | SK-MEL-5 melanoma -93.7% | UACC-62 melanoma -81.9% | LOX IMVI melanoma -71.8% | SK-MEL-28 melanoma -89.2% | SK-MEL-2 melanoma -83% | EKVX NSCLC -89.3% | SN12C renal 0.64% | UO-31 renal -37.7% | TK-10 renal -25.7% | ACHN renal -30.5% | CAKI-1 renal -58.3% | A498 renal -40.9% | CCRF-CEM leukemia -35.6%

CCc1ccccc1-c1nc(CN[C@@H]2C[C@@H]3C[C@H]([C@H]2C)C3(C)C)c(C)o1
active: HCT-15 colon -71.2% | SNB-75 CNS -68.1% | SNB-19 CNS -81.7% | U251 CNS -61.9% | PC-3 prostate -54.3% | SK-MEL-5 melanoma -94.3% | UACC-62 melanoma -88.3% | LOX IMVI melanoma -94.4% | SK-MEL-28 melanoma -80.3% | SK-MEL-2 melanoma -83.6% | EKVX NSCLC -81.8% | SN12C renal -79.3% | UO-31 renal -87.8% | TK-10 renal -88.9% | ACHN renal -97.9% | CAKI-1 renal -95% | A498 renal -90.9% | CCRF-CEM leukemia 3.82%

COc1ccc(NC(=O)N/N=C/c2c[nH]c3ccccc23)cc1
inactive: HCT-15 colon 26.2% | SNB-75 CNS 19.6% | SNB-19 CNS 47.3% | U251 CNS 28.3% | PC-3 prostate 48.7% | SK-MEL-5 melanoma 20.5% | UACC-62 melanoma 25.5% | LOX IMVI melanoma 28% | SK-MEL-28 melanoma 67.9% | EKVX NSCLC 43.1% | SN12C renal 34.4% | UO-31 renal 40.3% | TK-10 renal 74.4% | ACHN renal 51.1% | CAKI-1 renal 44% | A498 renal 85.5% | CCRF-CEM leukemia 21% | MOLT-4 leukemia 20.5%
active: SK-MEL-2 melanoma -10.7%

Cc1nn(-c2ccccc2)c2nc(C)n(C(=O)N/N=C/c3cccc([N+](=O)[O-])c3)c(=O)c12
inactive: HCT-15 colon 63.5% | SNB-75 CNS 75.4% | SNB-19 CNS 94.1% | U251 CNS 93.1% | PC-3 prostate 92.9% | SK-MEL-5 melanoma 90.7% | UACC-62 melanoma 73.5% | LOX IMVI melanoma 82.7% | SK-MEL-2 melanoma 92.9% | EKVX NSCLC 49.3% | SN12C renal 94.4% | UO-31 renal 81.4% | TK-10 renal 138% | ACHN renal 91% | CAKI-1 renal 90.8% | A498 renal 136% | CCRF-CEM leukemia 71.2% | MOLT-4 leukemia 79.2%

O=Cc1cncc(-c2ccc3ncnc(N4CCc5cc(F)c(Cl)cc54)c3c2)c1
active: SNB-75 CNS -12.6% | EKVX NSCLC 0.858% | TK-10 renal 4.74% | A498 renal -30.4% | MOLT-4 leukemia -30.6%
inactive: HCT-15 colon 18.7% | SNB-19 CNS 49.5% | PC-3 prostate 23.6% | SK-MEL-5 melanoma 19.5% | UACC-62 melanoma 13.4% | LOX IMVI melanoma 20.8% | SK-MEL-28 melanoma 44.2% | SK-MEL-2 melanoma 24.5% | SN12C renal 23.2% | UO-31 renal 10.7% | ACHN renal 11.5% | CAKI-1 renal 12.5% | CCRF-CEM leukemia 16.6%

O=C(Nc1ccc(S(=O)(=O)N2CCCCC2)cc1)C(Cl)Cl
inactive: HCT-15 colon 103% | SNB-75 CNS 103% | SNB-19 CNS 93.7% | U251 CNS 98% | PC-3 prostate 107% | SK-MEL-5 melanoma 105% | UACC-62 melanoma 106% | LOX IMVI melanoma 100% | SK-MEL-28 melanoma 130% | SK-MEL-2 melanoma 104% | EKVX NSCLC 95.4% | SN12C renal 112% | UO-31 renal 97% | TK-10 renal 103% | ACHN renal 109% | CAKI-1 renal 97.9% | A498 renal 111% | CCRF-CEM leukemia 127%

Cn1cc(-c2cc(N)n3nc(-c4c[nH]c5ccccc45)cc3n2)c2cc(F)ccc21
inactive: SNB-75 CNS 71.5% | SNB-19 CNS 15% | PC-3 prostate 17.4% | SK-MEL-5 melanoma 67.4% | UACC-62 melanoma 66.3% | SK-MEL-28 melanoma 77.5% | SK-MEL-2 melanoma 51.6% | EKVX NSCLC 60.2% | SN12C renal 47.1% | UO-31 renal 59.7% | TK-10 renal 50.6% | ACHN renal 31.7% | CAKI-1 renal 77.5% | A498 renal 99% | MOLT-4 leukemia 25.7%
active: HCT-15 colon -77.5% | U251 CNS -39.4% | LOX IMVI melanoma -80.7% | CCRF-CEM leukemia -0.0318%

O=C(Nc1nc2ccc([N+](=O)[O-])cc2s1)Nc1ccccc1F
inactive: HCT-15 colon 13.9% | SNB-75 CNS 18.8% | SNB-19 CNS 10.2% | PC-3 prostate 13.9% | UACC-62 melanoma 22.4% | LOX IMVI melanoma 10.5% | SK-MEL-28 melanoma 22% | TK-10 renal 17.9% | CCRF-CEM leukemia 15.5% | MOLT-4 leukemia 15.7%
active: U251 CNS 6.8% | SK-MEL-5 melanoma -51.6% | SK-MEL-2 melanoma 6.45% | EKVX NSCLC 5.56% | SN12C renal 2.55% | UO-31 renal 6.12% | ACHN renal 1.6% | CAKI-1 renal -8.16% | A498 renal -18.3%

COC(=O)c1c(C(=O)OC)c2c3ccccc3c3ccccc3n2c1C(=O)C(F)(F)F
inactive: HT29 colon 103% | SNB-75 CNS 87.9% | SNB-19 CNS 102% | PC-3 prostate 72.4% | SK-MEL-5 melanoma 93.7% | UACC-62 melanoma 63% | LOX IMVI melanoma 87.7% | SK-MEL-28 melanoma 103% | SK-MEL-2 melanoma 94.4% | SN12C renal 92.7% | UO-31 renal 65.9% | TK-10 renal 113% | ACHN renal 93.7% | CCRF-CEM leukemia 98.2% | MOLT-4 leukemia 117%

Cc1nc2sccn2c1-c1nnc(SCC(C)C)o1
inactive: HT29 colon 79.9% | SNB-75 CNS 73.7% | SNB-19 CNS 78.7% | U251 CNS 78.2% | PC-3 prostate 83.1% | SK-MEL-5 melanoma 89.4% | UACC-62 melanoma 77.2% | LOX IMVI melanoma 91.3% | SK-MEL-28 melanoma 104% | SK-MEL-2 melanoma 92.1% | EKVX NSCLC 74.5% | SN12C renal 88.4% | UO-31 renal 67.7% | TK-10 renal 127% | ACHN renal 87.8% | CAKI-1 renal 76.7% | A498 renal 98.5% | CCRF-CEM leukemia 51.6% | MOLT-4 leukemia 84.1%

COC(=O)c1c(C(=O)OC)c2ccc3c4ccccc4ccc3n2c1C(=O)C(C)Br (stereo unspecified)
active: LOX IMVI melanoma -5.75% | CCRF-CEM leukemia -4.34% | MOLT-4 leukemia 0.188%
inactive: HT29 colon 24% | SNB-75 CNS 94.3% | PC-3 prostate 47.1% | SK-MEL-5 melanoma 24.4% | UACC-62 melanoma 33.5% | SK-MEL-28 melanoma 65.4% | SK-MEL-2 melanoma 26.9% | EKVX NSCLC 86.5% | SN12C renal 35.7% | UO-31 renal 45% | TK-10 renal 58.1% | ACHN renal 43.9% | CAKI-1 renal 71.3% | A498 renal 87.2%

Cc1ccc(S(=O)(=O)Nc2ccc(-c3ccc4c(c3)NC(=O)/C4=C\c3ccc[nH]3)cc2)cc1
inactive: HT29 colon 78.5% | SNB-75 CNS 96.1% | SNB-19 CNS 95.1% | U251 CNS 77.3% | PC-3 prostate 80.1% | SK-MEL-5 melanoma 99.1% | UACC-62 melanoma 89.8% | LOX IMVI melanoma 91.7% | SK-MEL-28 melanoma 95.9% | SK-MEL-2 melanoma 105% | EKVX NSCLC 35.7% | SN12C renal 85.8% | UO-31 renal 93.9% | TK-10 renal 98.4% | ACHN renal 93.5% | CAKI-1 renal 87.3% | A498 renal 112% | CCRF-CEM leukemia 62.3% | MOLT-4 leukemia 68.1%

O=C(Nc1ccc(-c2ccc3c(c2)NC(=O)/C3=C\c2ccc[nH]2)cc1)Nc1ccc(Cl)c(C(F)(F)F)c1
active: MOLT-4 leukemia 9.33%
inactive: HT29 colon 17.4% | SNB-75 CNS 38.5% | SNB-19 CNS 72.9% | PC-3 prostate 39.5% | SK-MEL-5 melanoma 49.3% | UACC-62 melanoma 31.7% | LOX IMVI melanoma 46.9% | SK-MEL-28 melanoma 47.7% | SK-MEL-2 melanoma 34.2% | EKVX NSCLC 25.3% | SN12C renal 19.4% | UO-31 renal 36.1% | TK-10 renal 42.1% | ACHN renal 37.3% | CAKI-1 renal 39.3% | CCRF-CEM leukemia 27.4%
